HP1b binding inh = HP1-beta chromodomain-methylated histone interaction inhibition. 390,000 tested, 0.56% active. P83916. AlphaScreen HP1-beta / biotin-H3K9me3 peptide binding. Potency, µM (series often up to 114 µM), for inactives: top-dose activity change, negative = inhibition, actives largely listed as inhibitors; also: potency is read from the fitted curve at half-maximal effect; nearly all actives have a fitted effect of over 70% in size
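Compound inhibition of the preformed complex between 50 nM HP1-beta and 50 nM biotinylated H3K9me3 peptide was read by AlphaScreen. Buffer was PBS pH 7.4 with 0.01% Tween-20. Incubations ran 30 min at room temperature, with 10 ug/mL donor/acceptor beads.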
CtBP-E1A blk = inhibitors of CtBP/E1A interaction; 340,000 tested, 0.49% active; AID 651724; AlphaScreen GST-E1A/His-CtBP binding, 1536-well; hits give low values; activity change, % (no concentration beside the values); in the data active = activity change below about -65%; inconclusive = mostly about -30% to -63%; also: % is scaled to controls: 0 for no effect and ±100 for the full control effect
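Protein mix (5X: 125 nM each GST-E1A, His-CtBP) was incubated with pinned compound 2 h at 37 deg C in dark, in 50 mM Tris pH 8.0 buffer with 300 mM NaCl. Glutathione donor and nickel acceptor beads followed; AlphaScreen signal read after 1 h.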
Six1-Eya2 inh = blocks human Six1 binding to Eya2; AID 651725; 360,000 tested, 0.56% active; AlphaScreen GST-Six1/His-Eya2 binding, biochemical; hits give low values; Q15475+O00167; activity change, % (test concentration not listed); in the data active = activity change below about -65%; inconclusive = mostly about -30% to -63%; also: % is scaled to controls: 0 for no effect and ±100 for the full control effect
Target sequence (O00167 whole entry, looked up): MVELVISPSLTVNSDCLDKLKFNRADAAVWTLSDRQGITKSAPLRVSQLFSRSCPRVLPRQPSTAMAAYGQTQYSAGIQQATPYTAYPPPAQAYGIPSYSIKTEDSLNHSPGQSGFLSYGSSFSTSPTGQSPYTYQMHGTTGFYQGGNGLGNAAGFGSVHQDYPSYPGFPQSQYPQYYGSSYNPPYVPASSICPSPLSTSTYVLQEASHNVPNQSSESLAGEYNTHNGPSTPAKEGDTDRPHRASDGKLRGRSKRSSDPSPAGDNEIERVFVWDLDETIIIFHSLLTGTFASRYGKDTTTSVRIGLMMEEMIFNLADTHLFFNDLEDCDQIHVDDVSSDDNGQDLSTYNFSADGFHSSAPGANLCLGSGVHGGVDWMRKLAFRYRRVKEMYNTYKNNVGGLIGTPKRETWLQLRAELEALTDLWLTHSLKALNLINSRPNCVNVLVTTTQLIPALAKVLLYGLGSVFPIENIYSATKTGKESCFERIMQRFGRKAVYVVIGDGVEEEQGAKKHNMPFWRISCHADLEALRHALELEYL
Target sequence (Q15475 whole entry, looked up): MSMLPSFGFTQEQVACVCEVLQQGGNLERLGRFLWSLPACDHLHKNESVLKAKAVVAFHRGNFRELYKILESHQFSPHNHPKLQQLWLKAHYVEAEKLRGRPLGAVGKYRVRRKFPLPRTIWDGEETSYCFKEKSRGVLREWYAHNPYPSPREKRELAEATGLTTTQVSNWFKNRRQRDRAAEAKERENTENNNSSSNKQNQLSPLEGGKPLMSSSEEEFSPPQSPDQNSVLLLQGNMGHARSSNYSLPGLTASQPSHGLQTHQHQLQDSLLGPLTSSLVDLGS
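Compounds are tested against tagged Six1 and Eya2 proteins bridged by glutathione donor and nickel acceptor beads; after a one-hour incubation at 37 °C without light, AlphaScreen emission is recorded.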
BAZ2B inh = BAZ2B (human) inhibition; AlphaScreen BAZ2B-H3K14Ac peptide displacement; 360,000 tested, 4.4% active; Q9UIF8; Potency, µM (top dose mostly 114 µM), without a hit: at the highest dose activity change, negative = inhibition, usual class: inhibitors; also: potency is read from the fitted curve at half-maximal effect; % is scaled to controls: 0 for no effect and ±100 for the full control effect; nearly all actives have a fitted effect of over 60% in size
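AlphaScreen displacement of biotin-H3(5-23)K14Ac peptide (50 nM final) from BAZ2B (50 nM final) in PBS pH 7.4, 0.01% Tween-20; complex preformed 30 min RT, then compounds (top 110 uM) 30 min RT, beads 20 min dark.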
G9a block = inhibitors of human histone lysine methyltransferase G9a; G9a H3K9 monomethylation, AlphaScreen, 2 h; Potency, µM (doses to about 102 µM), without a hit: at the top dose activity, negative = inhibition, usual class: inhibitors; 350,000 tested, 8.8% active; AID 504332; also: potency is read from the fitted curve at half-maximal effect; % is scaled to controls: 0 for no effect and ±100 for the full control effect; nearly all actives have a fitted effect of over 75% in size
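G9a (20 nM) preincubated 15 min RT with compounds, then 500 nM biotinylated H3K9 peptide and 20 uM SAM added; 2 h RT reaction. Monomethyl-H3K9 product detected by AlphaScreen with anti-H3K9me1 antibody, streptavidin donor and anti-rabbit IgG acceptor beads.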
JMJD2A Tudor = inhibitors of human JMJD2A Tudor domain | O75164 | AlphaScreen JMJD2A-Tudor / H3K4me3 peptide binding | AID 504339 | Potency, µM (top dose mostly 114 µM), for the others: top-dose activity change, negative = inhibition, actives largely listed as inhibitors | 390,000 tested, 4.4% active; also: potency is read from the fitted curve at half-maximal effect; % is scaled to controls: 0 for no effect and ±100 for the full control effect; nearly all actives have a fitted effect of over 50% in size
Starred values were filed as active, the others as inactive; ? = inconclusive; nt = not tested or not shown; ! = a repeat was not active; [ ] = dose if it differs, or a comment. In the library only some 10% were active in any assay of this set; here they are far more common. Unless noted, calls follow the shape of the dose curve; as a rule, active = well fitted inhibition curve with a large enough effect; inconclusive = small, poorly fitted or top-dose-only effect; inactive = no such curve, though single readings can be large or run the other way.

SMILES	HP1b binding inh	CtBP-E1A blk	Six1-Eya2 inh	BAZ2B inh	G9a block	JMJD2A Tudor
Cn1cccc1C(=O)N1CCC2(CC1)CN(C(=O)Nc1ccccc1)C2	nt	nt	nt	nt	-4%[12.7 µM]	nt
Cc1cc(=O)oc2c(C(=O)/C=C\c3cccs3)c(O)ccc12	-24%	6	2	?	45µM*	?
CCn1c(C)cc(/C=C2/SC(=S)N(CC(=O)O)C2=O)c1C	1%	-7	-6	-32%	50µM*	-31%
Cc1ccc(S(=O)(=O)N(C(=O)c2ccco2)c2cc3sc(=O)oc3c3ccccc23)cc1	?	?	-28	?	1.8µM*	?
CC1CN=C(N(C(=O)Nc2ccccc2)c2ccc(S(=O)(=O)N3CCOCC3)cc2)S1 (stereo unspecified)	24%	0	-1	12%	7.1µM*	11%
COc1cc(/C=N/NC(=O)c2cccnc2)cc(Br)c1O	7%	nt	4	?	?	-21%
COC(=O)c1c(-c2cccnc2)csc1NC(=O)c1ccc2c(c1)OCO2	9%	-5	1	-14%	nt	-24%
O=C(O)C1CCCCC1C(=O)Nc1cccc2ccccc12 (stereo unspecified)	13%	1	0	-5%	11µM*	-14%
Oc1c(N=Nc2nn[nH]n2)ccc2ccccc12	nt	?	-76*	nt	nt	nt
O=C(O)C1C2C=CC(O2)C1C(=O)Nc1ccc(S(=O)(=O)Nc2ccccc2)cc1 (stereo unspecified)	?	2	0	-4%	?	79µM*
COc1ccc(NC(=O)CSc2ccccn2)cc1OC	27%	-4	6	-12%	-45%[59 µM]	-4%
Cc1ccc(S(=O)(=O)C(C#N)c2nc3ccccc3nc2N2CCCCC2)cc1 (stereo unspecified)	nt	nt	nt	6%	45µM*	nt
O=C(c1ccc([N+](=O)[O-])cc1)c1cc2ccc(O)cc2oc1=O	14%	1	3	-25%	50µM*	-12%
Cc1ccc(N(C)C(=O)c2sc3nc4n(c(=O)c3c2C)CCCC4)cc1C	119%	nt	nt	27%	-3%[59 µM]	21%
COc1ccc(C)cc1Nc1n[n+](C)c(-c2c3ccccc3cc3ccccc23)s1	48%	nt	-18	-17%[57.1 µM]	45µM*	-20%
CCCCCCN1CC(=O)N2Cc3[nH]c4ccccc4c3C[C@H]2C1=O	21%	-1	-3	-29%	?	-24%
CCc1ccccc1Nc1nc2ccccc2n2cnnc12	56%	nt	nt	3%	6%[59 µM]	0%
COc1ccc(N2CCN(C(=O)COC(=O)c3ccc(C)o3)CC2)cc1	6%	2	-10	-9%	50µM*	-17%
CC1CN(C(=O)CSc2nc(N)c(NC(=O)c3ccc(C(F)(F)F)cc3)c(=O)[nH]2)CC(C)O1 (stereo unspecified)	nt	9	3	nt	nt	nt
O=C(NCc1ccccc1Cl)c1ccccc1Oc1ccccc1	nt	0	12	55%	50%[59 µM]	83%
CCc1ccc(/C(C)=N\Nc2ccc([N+](=O)[O-])cc2)cc1	3%	6	7	-3%	32%[0.501 µM]	-21%
CCCCSc1nc(C(=O)O)cc(=O)[nH]1	40%	4	5	-2%	40µM*	40µM*
COC(=O)[C@]1(C)N[C@H](CN(C)C(C)=O)[C@@H]2C(=O)N(C)C(=O)[C@@H]21	17%	10	3	nt	nt	-22%
Cc1ccc(C(=O)Oc2oc(-c3ccco3)nc2C=Nc2ccccc2)cc1	nt	nt	nt	-5%[57.1 µM]	28µM*	nt
COc1ccc(CCNCC(O)COc2cccc(C(C)=O)c2)cc1OC (stereo unspecified)	?	1	-4	71µM*	4%	25µM*
O=C(Nc1ccc(S(=O)(=O)N2CCCC2)cc1)c1ccc(OCC2CCCO2)cc1 (stereo unspecified)	22%	7	4	-17%	-13%	-10%
CCOC(=O)c1[nH]c2c(c1Cc1ccccc1OC)C(=O)CC(c1ccc(OCC)cc1)C2 (stereo unspecified)	22%	nt	nt	-4%	0%[59 µM]	-5%

Screening results from PubChem.
